“And” between values parts separate entries of the source, which are not always exact repeats. Equal entries are not always repeated. In all, about 5,500 compounds went through this assay and about 2,000 (36%) were called active. Inconclusive results (about 18%) are left out. Cut-off read from the data, not from the text of the source: active = normalized growth mostly below about 0.91 (no sharp cut-off); inconclusive = no clear call, values can overlap the other calls; inactive = mostly above about 0.92. Some of the results follow.
Assay: chemical genetic growth profiling, strain panel (AID 1159580);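 note: tested at 20 µM; growth read once vehicle control cultures reached saturation at 30 °C; 1 = growth at the plate median or of vehicle wells; lower values mean less growth of the strain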
Conditions: S. cerevisiae deletion strains, growth OD

Measured: normalized growth

C=CC(C)(O)CC/C=C(\C)CCC=C(C)C (configuration not stated)
0.955 (inactive) and 0.825 (active): locus YHR030C, strain SLT2, stronger effect = lower value
active: locus YDR195W, strain ref2 0.662 | locus YDR392W, strain spt3, stronger effect = lower value 0.454 | locus YER155C, strain BEM2 (second series), stronger effect = lower value 0.777 | locus YER155C, strain BEM2, stronger effect = lower value 0.807 | locus YHR079C, strain IRE1, stronger effect = lower value 0.81 | locus YHR142W, strain chs7, stronger effect = lower value 0.75 | locus YJL164C, strain tpk1, stronger effect = lower value 0.915 | locus YJL166W, strain qcr8, stronger effect = lower value 0.902
inactive: locus YAL013W, strain DEP1, stronger effect = lower value 0.947 | locus YAL021C, strain ccr4, stronger effect = lower value 0.913 | locus YAL026C, strain drs2, stronger effect = lower value 0.958 | locus YAL030W, strain snc1, stronger effect = lower value 0.986 | locus YBL061C, strain skt5, stronger effect = lower value 0.951 | locus YBR009C, strain hhf1, stronger effect = lower value 0.923 | locus YBR021W, strain FUR4, stronger effect = lower value 0.863 | locus YBR023C, strain chs3, stronger effect = lower value 0.938 | locus YBR171W, strain sec66, stronger effect = lower value 0.965 | locus YBR229C, strain ROT2, stronger effect = lower value 0.999 | locus YBR231C, strain swc5, stronger effect = lower value 0.98 | locus YCL011C, strain gbp2, stronger effect = lower value 0.949 | locus YCL016C, strain dcc1, stronger effect = lower value 0.965 | locus YCL029C, strain bik1, stronger effect = lower value 0.993 | locus YCL061C, strain MRC1, stronger effect = lower value 0.969 | locus YCL069W, strain vba3, stronger effect = lower value 0.968 | locus YCR088W, strain abp1, stronger effect = lower value 0.975 | locus YDL005C, strain med2, stronger effect = lower value 0.956 | locus YDL035C, strain GPR1, stronger effect = lower value 0.956 | locus YDL040C, strain nat1, stronger effect = lower value 0.982 | locus YDL074C, strain BRE1, stronger effect = lower value 0.886 | locus YDL101C, strain DUN1, stronger effect = lower value 0.958 | locus YDL185W, strain tfp1, stronger effect = lower value 1.02 | locus YDL192W, strain arf1, stronger effect = lower value 0.952 | locus YDR001C, strain nth1, stronger effect = lower value 0.98 | locus YDR069C, strain doa4, stronger effect = lower value 0.946 | locus YDR101C, strain arx1, stronger effect = lower value 0.992 | locus YDR137W, strain rgp1, stronger effect = lower value 0.916 | locus YDR159W, strain sac3, stronger effect = lower value 0.862 | locus YDR162C, strain NBP2, stronger effect = lower value 0.92 | locus YDR297W, strain sur2, stronger effect = lower value 0.974 | locus YDR318W, strain mcm21, stronger effect = lower value 0.99 | locus YDR334W, strain swr1, stronger effect = lower value 0.944 | locus YDR335W, strain msn5, stronger effect = lower value 0.979 | locus YDR388W, stronger effect = lower value 0.985 | locus YDR502C, strain sam2, stronger effect = lower value 0.978 | locus YEL003W, strain gim4, stronger effect = lower value 0.983 | locus YEL037C, strain rad23, stronger effect = lower value 0.964 | locus YEL061C, strain CIN8 (second series), stronger effect = lower value 0.978 | locus YEL061C, strain CIN8, stronger effect = lower value 0.937 | locus YER015W, strain faa2, stronger effect = lower value 0.974 | locus YER016W, strain bim1, stronger effect = lower value 0.988 | locus YER110C, stronger effect = lower value 1.01 | locus YER111C, strain swi4, stronger effect = lower value 0.947 | locus YER167W, strain BCK2, stronger effect = lower value 0.944 | locus YFR010W, strain ubp6, stronger effect = lower value 0.903 | locus YGL078C, strain dbp3, stronger effect = lower value 0.988 | locus YGL086W, strain mad1, stronger effect = lower value 0.981 | locus YGL167C, strain pmr1, stronger effect = lower value 0.984 | locus YGL173C, strain kem1, stronger effect = lower value 0.965 | locus YGL227W, strain vid30, stronger effect = lower value 0.979 | locus YGL240W, strain doc1, stronger effect = lower value 0.964 | locus YGL248W, strain PDE1, stronger effect = lower value 0.931 | locus YGL253W, strain hxk2, stronger effect = lower value 0.984 | locus YGR135W, strain pre9, stronger effect = lower value 0.967 | locus YGR252W, strain gcn5, stronger effect = lower value 1.03 | locus YHR013C, strain ard1, stronger effect = lower value 0.964 | locus YHR027C, strain rpn1, stronger effect = lower value 0.978 | locus YHR079C, strain IRE1 (second series), stronger effect = lower value 0.999 | locus YHR094C, strain hxt1, stronger effect = lower value 1.02 | locus YHR129C, strain ARP1, stronger effect = lower value 0.939 | locus YHR200W, strain rpn10, stronger effect = lower value 0.991 | locus YIL066C, strain RNR3, stronger effect = lower value 0.934 | locus YIL073C, strain SPO22, stronger effect = lower value 0.88 | locus YIL125W, strain kgd1, stronger effect = lower value 1.02 | locus YIR030C, strain dcg1, stronger effect = lower value 1.01 | locus YJL092W, strain hpr5, stronger effect = lower value 0.965 | locus YJL095W, strain BCK1 (second series), stronger effect = lower value 0.99 | locus YJL095W, strain BCK1, stronger effect = lower value 0.869 and 0.946 | locus YJL115W, strain asf1, stronger effect = lower value 0.954 | locus YJL129C, strain trk1, stronger effect = lower value 0.923 | locus YJL134W, strain LCB3, stronger effect = lower value 0.997 | locus YJL154C, strain vps35, stronger effect = lower value 0.959 | locus YJL168C, strain set2, stronger effect = lower value 1.01 | locus YJL187C, strain SWE1 (second series), stronger effect = lower value 0.946 | locus YJL187C, strain SWE1, stronger effect = lower value 0.986 | locus YJR043C, strain POL32, stronger effect = lower value 0.978 | locus YJR066W, strain TOR1, stronger effect = lower value 0.911

Reference: PubChem BioAssay AID1159580 (chemical genetic matrix, 2015)
